Compound activity as filed in PubChem.
This is a sample that favours compounds with a hit; in the whole collection about 19% have one here.
DT40 TDP1 no CPT = qHTS for Inhibitors of human tyrosyl-DNA phosphodiesterase 1 (TDP1): qHTS in cells in absence of CPT; Potency, µM (titrated, usually from 46.2 µM), most hits filed as inhibitors; AID 686978, 2013; DT40 Tdp1-/- hTDP1 cells, no CPT, ATP luminescence, 48 h; 420,000 compounds, 15% hits; note: nearly all actives have a fitted effect of over 55% in size
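Compound effects on proliferation are scored in DT40 Tdp1-/-;hTDP1 cells in the absence of CPT. ATP levels (CellTiter-Glo luminescence) are recorded after a ≥48 hr, 37 °C incubation.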
DT40 TDP1 CPT = growth inhibition of DT40 Tdp1-/-;hTDP1 cells with camptothecin (screen for TDP1 inhibitors); Potency, µM (top dose mostly 46.2 µM), actives largely listed as inhibitors; 420,000 compounds, 12% hits; chicken DT40 Tdp1-/-;hTDP1 cells + 20 nM CPT, ATP luminescence, 48 h; note: nearly all actives have a fitted effect of over 55% in size
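Chicken DT40 Tdp1-/- cells stably complemented with human TDP1 were seeded at 400 cells/well in medium containing 20 nM camptothecin, exposed to pin-transferred compounds, and grown at 37 °C for at least 48 hr. Viability was read as ATP luminescence.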
TGFb inhibitor = blocks TGF-b signaling; 410,000 compounds, 1.2% hits; HepG2 CAGA-GFP TGF-b/SMAD3 reporter, GFP fluorescence, 18 h; TGF-beta stimulated, 500 pg/mL final; Potency, µM (highest dose often 46.1 µM), hits mostly inhibitors; note: nearly all actives have a fitted effect of over 65% in size
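First, reporter cells (HEPG2 CAGA-GFP) rested 2 h at 37 degrees C. Next, compounds were pinned in and TGF-beta added to 500 pg/mL final. After 18 h, GFP was imaged per cell and summed per well.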
HepG2 viability = HepG2 cytotoxicity, counter-screen for TGF-b inhibitors; HepG2 CAGA-GFP viability, ATP luminescence, 18 h; Potency, µM (titrated, usually from 46.1 µM), usual class: cytotoxic; 410,000 compounds, 0.76% hits; AID 588856
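HepG2 CAGA-GFP cells (1000/well, DMEM with 1% FBS) received compound, then TGF-beta at 500 pg/mL final, and were incubated 18 hours at 37 degrees C. Viability was read by CellTiter-Glo luminescence. Media-only wells were set as complete cell-killing and DMSO as no toxicity.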
S-ASM inh = inhibitors of human secretory acid sphingomyelinase; 340,000 compounds, 0.006% hits; P17405; placental ASM, HMU-PC fluorogenic substrate, 60 min; Potency, µM (top dose mostly 57.5 µM), usual class: inhibitors
Target sequence (P17405 47-631 limits assumed): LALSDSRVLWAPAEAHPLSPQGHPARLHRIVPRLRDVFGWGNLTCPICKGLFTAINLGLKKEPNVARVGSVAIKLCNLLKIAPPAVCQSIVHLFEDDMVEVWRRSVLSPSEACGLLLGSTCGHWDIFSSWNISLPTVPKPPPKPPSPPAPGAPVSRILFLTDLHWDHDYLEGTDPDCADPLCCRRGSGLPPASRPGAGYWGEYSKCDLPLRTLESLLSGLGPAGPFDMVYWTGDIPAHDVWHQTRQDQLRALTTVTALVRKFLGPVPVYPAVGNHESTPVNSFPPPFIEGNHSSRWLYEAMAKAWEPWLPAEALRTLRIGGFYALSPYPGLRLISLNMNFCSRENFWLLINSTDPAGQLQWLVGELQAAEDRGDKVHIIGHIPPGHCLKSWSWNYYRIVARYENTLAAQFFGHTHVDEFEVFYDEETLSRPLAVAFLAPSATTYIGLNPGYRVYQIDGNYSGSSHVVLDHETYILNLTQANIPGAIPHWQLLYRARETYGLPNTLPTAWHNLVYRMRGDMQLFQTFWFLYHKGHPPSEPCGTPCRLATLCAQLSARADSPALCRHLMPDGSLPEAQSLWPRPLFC
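Human placenta-derived ASM enzyme was preincubated with compound for 10 minutes at room temperature, then given fluorogenic substrate HMU-PC0 (9 uM final) for 60 minutes at 37 °C; a pH 10 stop preceded fluorescence reading at Ex 386/Em 447 nm.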
IL1B secr inh = blocks inflammasome-driven IL-1 beta release. THP-1 LPS/ATP IL-1B secretion, AlphaLISA, 16 h; active compounds read low. activity change, % at 57.5 µM. 360,000 compounds, 4.7% hits. AID 743279; in the data active = activity change below about -50%; inconclusive = mostly about -30% to -49%
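THP-1 cells pretreated 1 hr with compounds (up to 57.5 uM final), then stimulated with LPS (250 ng/mL final) plus ATP (1.25 mM final); secreted IL-1B measured by AlphaLISA after 16 hr, decreased signal indicating inhibition.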
Of the large screens only hits and unclear results are named; the others gave an inactive call. Unless noted, calls come from the whole dose curve; as a rule, active = well fitted curve in the direction sought with a large enough effect; inconclusive = small, poorly fitted or top-dose-only effect, or another doubt; inactive = no such curve, though single readings can be large; an effect the other way counts as inactive or inconclusive.

O=C(NCCCO)/C(=C/c1ccc(-c2cccc([N+](=O)[O-])c2)o1)NC(=O)c1ccccc1	none
Cc1cc(S(=O)(=O)Nc2ccc3oc4c(c3c2)CCCC4)ccc1Cl	DT40 TDP1 no CPT 23µM, DT40 TDP1 CPT 21µM, TGFb inhibitor 16µM (no result: S-ASM inh, IL1B secr inh)
O=C(NC1CCC(O)CC1)c1cc(Cl)c2c(c1)OCCO2 (stereo not given)	none
COc1cc(CNCc2c[nH]c3ccccc23)cc(OC)c1	DT40 TDP1 no CPT 9.2µM, DT40 TDP1 CPT 5.8µM, IL1B secr inh -84
COc1ccc(-n2c(O)c(/C=N/NS(=O)(=O)c3cccc([N+](=O)[O-])c3)c3ccccc3c2=O)cc1OC	DT40 TDP1 no CPT 18µM, DT40 TDP1 CPT 23µM, TGFb inhibitor inconclusive
O=C(CCC1CCCN(C(=O)c2ccco2)C1)NCc1ccccc1F (stereo not given)	DT40 TDP1 no CPT inconclusive, DT40 TDP1 CPT 18µM
Cc1ccc2c(c1)c1n[nH]c(=S)nc1n2CCc1ccccc1	DT40 TDP1 no CPT 26µM, DT40 TDP1 CPT 16µM
COCc1c(C(=O)N2CCN(C3CCCCC3)CC2)cnn1-c1ncc(C)c(-c2cccs2)n1	none (no result: TGFb inhibitor, HepG2 viability, S-ASM inh, IL1B secr inh)
COc1cc(OC)c(OC)cc1/C=N/Nc1ncnc2c1[nH]c1ccccc12	DT40 TDP1 no CPT inconclusive
Cc1ccc(S(=O)(=O)N2CCOCC2)cc1NC(=O)CN1CCC(Cc2ccccc2)CC1	DT40 TDP1 no CPT 8.2µM, DT40 TDP1 CPT inconclusive
CC1(C)CC(n2c(NCCO)nc3c(c2=O)C2(CCCC2)Cc2ccccc2-3)CCO1 (stereo not given)	DT40 TDP1 no CPT inconclusive, DT40 TDP1 CPT inconclusive, TGFb inhibitor inconclusive, IL1B secr inh -66
COc1ccccc1OCC(=O)Nc1ccccc1C(=O)NCc1cccnc1	none
Cc1ccc(NC(=O)c2ccc(S(=O)(=O)N3CCOCC3)cc2)cc1	none
COc1ccc(N(C)S(=O)(=O)c2cccc(C(=O)N3CCN(S(=O)(=O)c4ccc(C)cc4)CC3)c2)cc1	DT40 TDP1 no CPT inconclusive, DT40 TDP1 CPT 25.9µM, TGFb inhibitor inconclusive
O=C(C1CC1)N1CCc2cc(Br)cc(S(=O)(=O)N3CCCCCC3)c21	DT40 TDP1 no CPT 20.6µM, DT40 TDP1 CPT inconclusive
CC(=O)C1=CCC(c2ccc(Cl)cc2)N(S(=O)(=O)c2ccccc2)C1 (stereo not given)	DT40 TDP1 no CPT 18µM, DT40 TDP1 CPT 21µM (no result: S-ASM inh)
COc1ccc(C(=O)Cn2c(NCCCO)nc3ccccc32)cc1	DT40 TDP1 no CPT inconclusive, DT40 TDP1 CPT inconclusive, IL1B secr inh inconclusive (no result: S-ASM inh)
COc1cc(-c2coc3c(C(=O)NCc4cccc(Cl)c4)cccc23)ccc1O	DT40 TDP1 no CPT 18µM, DT40 TDP1 CPT inconclusive, TGFb inhibitor inconclusive, IL1B secr inh -55 (no result: S-ASM inh)
CCCCN(C(=O)C1=NN(c2ccccc2)C(=O)CC1)c1c(N)n(CCC)c(=O)[nH]c1=O	none
Cc1ccc(CNC(=O)c2c3c(nc4ccccc24)C(=O)N(C2CCCCC2)C3)cc1	DT40 TDP1 no CPT 16µM, DT40 TDP1 CPT inconclusive (no result: S-ASM inh, IL1B secr inh)
O=C(Cn1nc(C(=O)O)c2ccccc2c1=O)NC12CC3CC(CC(C3)C1)C2	none
O=C(NCC(c1cccnc1)N1CCN(c2ccccc2F)CC1)OCc1ccccc1 (stereo not given)	DT40 TDP1 no CPT 18.4µM, DT40 TDP1 CPT inconclusive
O=C(CN1CCOCC1)Nc1ccc(S(=O)(=O)N2CCCCCC2)cc1	none
COC(=O)NCC(c1cccnc1)N1CCN(c2ccc(F)cc2)CC1 (stereo not given)	none (no result: S-ASM inh, IL1B secr inh)
CCN(C(=O)CSc1nc(-c2ccccc2)no1)c1cccc(C)c1	DT40 TDP1 no CPT 1.46µM, DT40 TDP1 CPT 1.64µM, TGFb inhibitor inconclusive (no result: S-ASM inh, IL1B secr inh)
COc1ncccc1C(=O)NC1CCCc2c1cnn2-c1ccc(C)c(C)c1 (stereo not given)	DT40 TDP1 no CPT 16.4µM, DT40 TDP1 CPT 16.4µM, TGFb inhibitor inconclusive
